High-throughput results (PubChem)
An excerpt weighted towards active compounds, which were near 0.51% of everything screened.
Epigenetic reg: regulators of epigenetic silencing causing reporter derepression in mouse cells | murine LDR cells, GFP reporter derepression, 30 h | Potency, µM (doses to about 53.9 µM), for inactives: top-dose GFP activation, actives largely listed as activators | 0.2% of 280,000 active; note: % of control where 0% means no effect; nearly all actives have a fitted effect of over 60% in size
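In this reporter-derepression format, murine cells bearing a silenced integrated CMV-GFP locus incubate with test compound (30 h, 37 C), then are washed and imaged; fluorescent objects of 20–120 um count as induced cells.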
PINK1 expr mod: PINK1 expression modulation; PINK1 immunofluorescence, high-content cytometry, 24 h; Potency, µM (highest dose often 76.6 µM), without a hit: at the highest dose activation (PINK1 increase), usual class: activators; 0.2% of 410,000 active; active = well fitted activation curve with a large enough effect; inconclusive = small, poorly fitted or top-dose-only effect; cell line not stated here; note: % of control where 0% means no effect; nearly all actives have a fitted effect of over 65% in size
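PINK1 protein, normally rapidly degraded, was detected by immunofluorescence after 24 hour compound treatment of a stable cell line. Titration data (5 concentrations) came from laser-scanning cytometry, with CCCP-treated wells as controls.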
Vif-APOBEC3G blk: Vif-A3G binding inhibition; AID 602310; Q9HC16; 0.076% of 410,000 active; Potency, µM (highest dose often 46.1 µM), for inactives: top-dose activity, negative = active, most hits filed as inhibitors; HeLa A3G-eYFP + Vif (tagged APOBEC3G with the HIV-1 protein that degrades it), YFP fluorescence, overnight; note: % is set by controls: 0 for no effect and ±100 for the full control effect; nearly all actives have a fitted effect of over 60% in size
Target sequence (Q9HC16 whole entry, looked up): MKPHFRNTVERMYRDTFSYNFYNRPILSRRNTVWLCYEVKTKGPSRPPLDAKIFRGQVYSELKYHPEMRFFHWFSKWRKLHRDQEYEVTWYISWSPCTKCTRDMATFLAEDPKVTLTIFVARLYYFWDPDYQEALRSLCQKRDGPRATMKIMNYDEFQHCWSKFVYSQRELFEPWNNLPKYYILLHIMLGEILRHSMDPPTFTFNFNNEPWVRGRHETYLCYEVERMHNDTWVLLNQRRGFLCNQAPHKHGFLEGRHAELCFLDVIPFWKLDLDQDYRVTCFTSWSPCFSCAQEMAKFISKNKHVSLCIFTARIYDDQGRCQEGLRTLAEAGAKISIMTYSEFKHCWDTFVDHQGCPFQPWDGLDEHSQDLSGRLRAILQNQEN
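Read-out is eYFP fluorescence (Ex 488/Em 500-530) from Vif-expressing HeLa A3G-eYFP cells; more signal means A3G escaped Vif-mediated degradation. Cells plated overnight, compound pinned in, incubated overnight at 37 deg C.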
Vif-APOBEC3F blk: blocks the Vif interaction with APOBEC3F; HeLa A3F-eYFP + Vif (tagged APOBEC3F with the HIV-1 protein that degrades it), YFP fluorescence increase; Potency, µM (highest dose often 46.1 µM), inactives show top-dose activity, negative = active; 0.2% of 390,000 active; AID 602313; note: % of control where 0% means no effect; nearly all actives have a fitted effect of over 65% in size
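HeLa cells stably expressing Vif plus C-terminally eYFP-tagged A3F were seeded, incubated overnight at 37 deg C, dosed with compound, incubated overnight again at 37 deg C. Yellow fluorescence (Ex 488/Em 500-530) reported blocked Vif-mediated A3F-eYFP degradation.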
* = called active by the depositor; [ ] = another dose, or the depositor's remark. Unless noted, calls come from the whole dose curve; as a rule, active = well fitted curve in the direction sought with a large enough effect; inconclusive = small, poorly fitted or top-dose-only effect, or another doubt; inactive = no such curve, though single readings can be large; an effect the other way counts as inactive or inconclusive. Potency is the fitted concentration of half-maximal effect.

`COc1ccc(NC(=O)CC2C(=O)N(c3ccc(Cl)cc3)C(=S)N2CCc2ccccn2)cc1` (stereo unspecified) gave Epigenetic reg 5.3%, PINK1 expr mod 28.2µM*, Vif-APOBEC3G blk -3.4% and Vif-APOBEC3F blk -3.8%.
Screening COc1ccc2c3c([nH]c2c1)C1CC2C(CC(O)C(OC)C2C(=O)O)CN1CC3 (stereo unspecified) returned Epigenetic reg 3.2%, PINK1 expr mod 1.8%, Vif-APOBEC3G blk -2.2% and Vif-APOBEC3F blk -6.2%.
`CCn1c(/C=C/c2c(C)n(CC)c3ccccc23)nc2ccccc2c1=O` gave Epigenetic reg -1.1%, PINK1 expr mod 17.8µM*, Vif-APOBEC3G blk 0.0% and Vif-APOBEC3F blk -9.8%.
`COc1cc(N=Nc2cccc(S(N)(=O)=O)c2)c2ccccc2c1N` gave Epigenetic reg 31.6µM*, PINK1 expr mod 0.4%, Vif-APOBEC3G blk inconclusive and Vif-APOBEC3F blk 25.1µM*.
Screening CC/C(=C/c1ccccc1OC)c1cc(-c2ccccc2)cc2oc3ccccc3c12 returned Vif-APOBEC3G blk -3.5%.
Cn1cc(/C=C2\SC(=S)N(NC(=O)c3cccc(Cl)c3)C2=O)c2ccccc21 was read as Epigenetic reg 2.1%, PINK1 expr mod 1.0%, Vif-APOBEC3G blk inconclusive and Vif-APOBEC3F blk 7.94µM*.
For O=C(Nc1ccccc1)c1sc(N2CCOCC2)nc1-c1ccccc1 the results were Epigenetic reg 2.0%, PINK1 expr mod -2.4%, Vif-APOBEC3G blk -0.7% and Vif-APOBEC3F blk -0.2%.
For CC(NC(=O)c1ccc(Nc2nc3ccccc3n3nnnc23)cc1)c1ccccc1 (stereo unspecified) the results were Epigenetic reg inconclusive, PINK1 expr mod 1.7%, Vif-APOBEC3G blk inconclusive and Vif-APOBEC3F blk 7.08µM*.
For CC(=O)c1ccccc1-c1ccc2c(c1)CC(CNC(=O)c1cc(C)on1)O2 (stereo unspecified) the results were PINK1 expr mod -0.4%.
O=C(N/N=C/c1ccc([N+](=O)[O-])o1)c1cc2c(ccc3ccccc32)o1 was read as Epigenetic reg inconclusive, PINK1 expr mod 7.9%, Vif-APOBEC3G blk inconclusive and Vif-APOBEC3F blk 7.94µM*.
Cc1ccc2nc(SCC(=O)N3CCC4(CC3)CC4C(=O)Nc3ccc(F)c(F)c3)[nH]c2c1 (stereo unspecified) was read as PINK1 expr mod -0.4%.
`OCCCn1c(C2CCCN2c2nc(-c3ccc(F)cc3)cs2)nc2cc(Cl)c(Cl)cc21` (stereo unspecified) gave PINK1 expr mod 3.2%, Vif-APOBEC3G blk -7.7% and Vif-APOBEC3F blk -6.3%.
Screening Cc1cccc2cc(CNCCCN3CCCC3=O)c(N3CCN4CCCC4C3)nc12 (stereo unspecified) returned PINK1 expr mod 1.0%.
For CCN1/C(=C/c2ccc3ccccc3[n+]2CCCS(=O)(=O)[O-])C=Cc2cc(C)ccc21 the results were PINK1 expr mod -0.3%, Vif-APOBEC3G blk 1.7% and Vif-APOBEC3F blk 7.0%.
`CCOc1cc([N+](=O)[O-])cc2c1C(=O)Nc1ccccc1O2` gave Epigenetic reg inconclusive, PINK1 expr mod 8.3%, Vif-APOBEC3G blk inconclusive and Vif-APOBEC3F blk 22.4µM*.
For Cc1ccccc1Oc1nc2ccccn2c(=O)c1/C=C(\C#N)c1nc2ccccc2[nH]1 the results were Epigenetic reg 11.2µM* and PINK1 expr mod 1.0%.
Cc1ccc(CNc2nc3ccc(C)cc3n3nnnc23)cc1 was read as Epigenetic reg 5.7%, PINK1 expr mod 2.2%, Vif-APOBEC3G blk 1.3% and Vif-APOBEC3F blk 1.7%.
Screening Nc1c(C(=O)N/N=C/c2cccnc2)oc2nc(-c3ccccc3)cc(-c3ccco3)c12 returned Epigenetic reg 7.5%, PINK1 expr mod inconclusive, Vif-APOBEC3G blk -13.1% and Vif-APOBEC3F blk 10µM*.
Screening COC(=O)C1CCCCN1Cc1ccc2c(c1)CN(Cc1cnn(-c3ccccc3)c1)CCO2 (stereo unspecified) returned PINK1 expr mod 0.3%.
Screening O=C(Cn1c(=O)n(-c2ccccc2)c(=O)c2ccc(C(=O)NCc3ccc4c(c3)OCO4)cc21)Nc1ccc(Br)cc1 returned Epigenetic reg 15.8µM*, PINK1 expr mod -0.7%, Vif-APOBEC3G blk -0.5% and Vif-APOBEC3F blk -0.1%.
CCCCCCc1cc2cc(C(=O)OCC)c(=O)oc2cc1O was read as Epigenetic reg -0.3%, PINK1 expr mod inconclusive, Vif-APOBEC3G blk 0.4% and Vif-APOBEC3F blk 8.4%.
`N#C/C(=N/Nc1ccc(OC(F)(F)F)cc1)C(N)=S` gave Epigenetic reg -1.3%, PINK1 expr mod 14.1µM*, Vif-APOBEC3G blk 4.8% and Vif-APOBEC3F blk -13.3%.
For O=C1/C(=C/c2ccc(O)c([N+](=O)[O-])c2)SC(=S)N1Cc1ccccc1 the results were Epigenetic reg -2.5%, PINK1 expr mod 31.6µM*, Vif-APOBEC3G blk -2.9% and Vif-APOBEC3F blk -8.6%.
For CCN1/C(=C/c2ccc3cc(C)ccc3[n+]2CC)Sc2cc(C)ccc21 the results were Epigenetic reg 2.82µM*, PINK1 expr mod inconclusive, Vif-APOBEC3G blk 4.3% and Vif-APOBEC3F blk inconclusive.
For O=[N+]([O-])c1ccc(S(=O)(=O)Nc2ccncc2)cc1 the results were PINK1 expr mod -0.2%, Vif-APOBEC3G blk -4.1% and Vif-APOBEC3F blk -14.2%.
`CCNC(=O)c1cc(NC(=O)COC)cc2nc(-c3ccncc3)n(C)c12` gave PINK1 expr mod 0.3%.
`COc1ccc(-c2c(C#Cc3ccc(N(C)C)cc3)c3ccccc3n2C)cc1` gave PINK1 expr mod 17.8µM*, Vif-APOBEC3G blk -4.5% and Vif-APOBEC3F blk -4.4%.
Screening CCC1(C2CCN(Cc3cc4ccccc4o3)CC2)NC(=O)N(CC2COc3ccccc3O2)C1=O (stereo unspecified) returned PINK1 expr mod -0.2%.
CCCOc1ccc(C(=O)Nc2cccc(NC(=O)c3ccc(Cl)cc3Cl)c2)cc1 was read as Epigenetic reg inconclusive, PINK1 expr mod 4.9%, Vif-APOBEC3G blk 12.6µM* and Vif-APOBEC3F blk inconclusive.
For CN(CCC#N)c1ccc(/C=C(\C#N)c2ccccn2)cc1 the results were Epigenetic reg 0.0%, PINK1 expr mod -1.2%, Vif-APOBEC3G blk -0.6% and Vif-APOBEC3F blk -3.1%.
`CCOC(=O)CC1C(=O)NCCN1c1nc2ccc(C)cn2c(=O)c1/C=C1\SC(=S)N(C(C)CC)C1=O` (stereo unspecified) gave Epigenetic reg -3.1%.
For CC(c1ccon1)N(C)C(=O)c1cnn(-c2ncc3c(n2)-c2ccccc2CC3)c1C1CC1 (stereo unspecified) the results were PINK1 expr mod 0.4%.
Screening CCOc1cc(C(=O)Nc2cnccn2)cc(OCC)c1OCC returned Epigenetic reg 0.7%, PINK1 expr mod 14.1µM*, Vif-APOBEC3G blk inconclusive and Vif-APOBEC3F blk -8.1%.
`COc1ccc(N/N=C(\C#N)C(N)=O)cc1` gave Epigenetic reg -1.0%, PINK1 expr mod 0.4%, Vif-APOBEC3G blk -0.9% and Vif-APOBEC3F blk 2.9%.
`COc1cccc(-c2cc(C(=O)Nc3cc(OC)c(OC)c(OC)c3)no2)c1` gave Epigenetic reg 2.2%, PINK1 expr mod 11.2µM*, Vif-APOBEC3G blk -5.9% and Vif-APOBEC3F blk -4.4%.
For O=C1/C(=C/c2ccc(O)cc2)SC(=S)N1CC1CCCO1 (stereo unspecified) the results were Epigenetic reg 6.8%, PINK1 expr mod inconclusive, Vif-APOBEC3G blk -1.1% and Vif-APOBEC3F blk 22.4µM*.
Nc1c(C(=O)c2ccc(Cl)cc2)sc2nc3c(cc12)CCC3 was read as Epigenetic reg inconclusive, PINK1 expr mod inconclusive, Vif-APOBEC3G blk -7.8% and Vif-APOBEC3F blk 25.1µM*.
Cc1cc(C)c2nc(NNC(=O)c3ccc(S(=O)(=O)N4CC(C)CC(C)C4)cc3)sc2c1 (stereo unspecified) was read as Epigenetic reg 5.3%, PINK1 expr mod 10.7%, Vif-APOBEC3G blk inconclusive and Vif-APOBEC3F blk -8.8%.
